Results filed as inconclusive are left out. Calls of active or inactive are those of the source. Calls come from the whole dose curve.

Vitamin D3 receptor (Homo sapiens), sequence (P11473 whole entry, looked up): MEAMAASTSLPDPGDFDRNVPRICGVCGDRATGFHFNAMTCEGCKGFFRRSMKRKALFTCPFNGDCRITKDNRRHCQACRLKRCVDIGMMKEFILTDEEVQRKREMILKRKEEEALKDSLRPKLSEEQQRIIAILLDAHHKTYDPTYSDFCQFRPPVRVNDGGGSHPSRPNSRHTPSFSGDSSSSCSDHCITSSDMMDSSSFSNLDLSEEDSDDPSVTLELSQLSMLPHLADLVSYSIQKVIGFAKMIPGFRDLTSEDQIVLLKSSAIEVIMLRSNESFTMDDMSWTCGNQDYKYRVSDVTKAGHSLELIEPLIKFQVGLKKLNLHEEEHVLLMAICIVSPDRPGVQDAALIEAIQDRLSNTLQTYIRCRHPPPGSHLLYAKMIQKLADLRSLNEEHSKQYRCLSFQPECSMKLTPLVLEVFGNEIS

For the assay, the target named is Vitamin D3 receptor (Homo sapiens) (UniProt P11473). As to the kind of experiment: qHTS assay for small molecule agonists of vitamin D receptor signaling (AID 588543). Particulars: HEK293T VDR-UAS-bla, beta-lactamase ratio, 16 h; series mostly up to 76.8 µM. From the text:
NIH Chemical Genomics Center [NCGC]
U.S. Environmental Protection Agency [EPA]
National Institutes of Environmental Health Sciences [NIEHS]
National Toxicology Program [NTP]
The Vitamin D receptor (VDR) is a member of nuclear hormone receptor superfamily and it plays a critical role in calcium homeostasis and bone metabolism. It plays a role in inducing cell differentiation, inhibiting cell growth and in thrombogenicity. So, VDR that mediates these effects represents a pharmacological target in prevention and treatment of hyperproliferative malignancies, such as cancer and psoriasis, cardiovascular, immunological, inflammatory and renal diseases etc.
NCGC Assay Protocol Summary
Using a beta-lactamase reporter-gene under control of Vitamin D receptor (VDR) response element, a cell-based assay [GeneBLAzer (VDR -UAS-bla assay developed by Invitrogen] was used to measure VDR ligands signaling. GeneBLAzer VDR -UAS-bla HEK293T cells were used with assay medium containing 2% charcoal-stripped FBS. The assay was performed in clear bottom black Greiner 1536-well plates. 1-alpha,25-Dihydroxy vitaminD3 was used as a positive control in the screen. Library compounds were measured for their ability to stimulate the reporter gene activity. Compounds were screened in a titration series in 1536-well format. The fluorescence intensity (405 nm excitation, 460/530 nm emission) was measured using an EnVision plate reader. Data was normalized relative to 1-alpha,25-Dihydroxy vitaminD3 control (50 nM, 100%) and DMSO only wells (basal, 0%). Concentration-response titration points for each compound were fitted to the Hill equation yielding concentrations of half-maximal stimulation (EC50) and maximal response (efficacy) values.
qHTS protocol for VDR beta-lactamase assay in agonist mode
[Step] [Parameter] [Value] [Description]
1. Reagent; 6 uL; 2000 cells/well
2. Incubation; 37 C for 5 hrs
4. Controls (1-alpha,25-Dihydroxy vitaminD3); 23 nL,
- Final concentrations of 50 nM and 15 nM in two columns
5. Incubation; 37 C for 16 hrs
6. Detection reagent; 1 uL of CCF4-dye
7. Incubation; RT for 2 hrs
8. Detection; Fluorescence; Envision plate reader
(Quantitative high-throughput screening tests each substance at several concentrations.)
With `CCOP(=O)(OCC)SCSP(=S)(OCC)OCC`, the result was inactive.
For `CCOC(=O)C(Cl)Cc1cc(-n2nc(C)n(C(F)F)c2=O)c(F)cc1Cl` (stereo not given), the result was inactive.
To `N#CC(Cl)Cl` belongs “inactive”; to `O=P(Oc1ccccc1)(Oc1ccccc1)Oc1ccccc1`, “inactive”; to `CCCC1COC(Cn2cncn2)(c2ccc(Cl)cc2Cl)O1` (stereo not given), “inactive”.
As to `N#CC(Br)(Br)C(N)=O`, the result was inactive.
As for `CCOP(=S)(OCC)Oc1nc(Cl)n(C(C)C)n1`, the entry is “inactive”; as for `Cc1cc(Cl)ccc1N=CN(C)C`, “inactive”.
To `CCNc1nc(Cl)nc(NC(C)(C)C)n1` belongs “inactive”; to `CCOP(=S)(NC(C)C)Oc1ccccc1C(=O)OC(C)C` (stereo not given), “inactive”; to `CCN(CC)c1nc(C)cc(OP(=S)(OC)OC)n1`, “inactive”.
As for `O=S(=O)(O)C(F)(F)C(F)(F)C(F)(F)C(F)(F)C(F)(F)C(F)(F)F`, the outcome was inactive.
To `CC(C)[C@@H](Nc1ccc(C(F)(F)F)cc1Cl)C(=O)OC(C#N)c1cccc(Oc2ccccc2)c1` (stereo not given in full) belongs “inactive”; to `CCOc1ccc(C(C)(C)COCc2cccc(Oc3ccccc3)c2)cc1`, “inactive”; to `CCCCCCCCn1sccc1=O`, “inactive”.
For the molecule `CCOc1nc(C(Cl)(Cl)Cl)ns1`, the result was inactive.
Take `Clc1ccccc1-c1nnc(-c2ccccc2Cl)nn1`: the result was inactive.
As for `CC(C)(C)C(O)C(Oc1ccc(-c2ccccc2)cc1)n1cncn1` (stereo not given), the entry is “inactive”; as for `OC(Cn1cncn1)(c1ccc(F)cc1)c1ccccc1F` (stereo not given), “inactive”; as for `CNC(=O)O/N=C(\C)SC`, “inactive”.
As for `CC1(c2ccc(Oc3ccccc3)cc2)OC(=O)N(Nc2ccccc2)C1=O` (stereo not given), the result was inactive.
Turning to `CC/C(=N\OC/C=C/Cl)C1=C(O)CC(C2CCOCC2)CC1=O` (stereo not given), the outcome was inactive.
To `CCCCCCCCCCCCCCC(Br)C(=O)O` (stereo not given) belongs “inactive”.
To `O=S(=O)(c1ccc(Cl)cc1)c1cc(Cl)c(Cl)cc1Cl` belongs “inactive”; to `CC1(C)Cc2cccc(O)c2O1`, “inactive”.
For `CC(C)(C)OOC(C)(C)c1ccc(C(C)(C)OOC(C)(C)C)cc1`, the result was inactive.
As for `CC(C)(c1ccccc1)c1cc(-n2nc3ccccc3n2)c(O)c(C(C)(C)c2ccccc2)c1`, the entry is “inactive”; as for `CC(C)=CC1C(C(=O)OCc2coc(Cc3ccccc3)c2)C1(C)C` (stereo not given), “inactive”; as for `CCC(C)(C)c1ccc(O)c(C(C)(C)CC)c1`, “inactive”.
As for `Nc1c(Cl)c(F)nc(OCC(=O)O)c1Cl`, the entry is “inactive”; as for `[Cd+2].[Cl-].[Cl-]`, “inactive”; as for `CCOc1nc(F)cc2nc(S(=O)(=O)Nc3c(Cl)cccc3Cl)nn12`, “inactive”.
Take `COP(=O)(OC)SCn1c(=O)oc2cc(Cl)cnc21`: the outcome was inactive.
To `CCNc1nc(NC(C)C)nc(OC)n1` belongs “inactive”.
To `CNC(=O)O/N=C(\SC)C(=O)N(C)C` belongs “inactive”; to `[Cu+2].[O-]c1cccc2cccnc12.[O-]c1cccc2cccnc12`, “inactive”.
In the case of `CCCSC(=O)N(CCC)CCC`, the outcome was inactive.
For the molecule `CC(C)COP(=O)(OCC(C)C)OCC(C)C`, the result was inactive.
Consider `CCNc1nc(NC(C)C)nc(SC)n1`, for which the outcome was inactive.
As for `O=[As](O)(O)O`, the entry is “inactive”.

The values are drawn from PubChem BioAssay (NCATS).
